37 molecules from PubChem BioAssay (Tox21) can be followed below.

Inconclusive results are not listed. A number with no mark means an inactive call. Activity calls are given as the source filed them. Unless noted, calls follow the shape of the dose curve; as a rule, active = well fitted curve in the direction sought with a large enough effect in the repeat runs; inconclusive = weak or mixed curves; inactive = no such curve, though single readings can be large; an effect the other way counts as inactive or inconclusive.

Assay [1] in a line: qHTS assay to identify small molecule antagonists of the estrogen related receptor (ERR) signaling pathway - cell viability counter screen (AID 1224818). Also: series mostly up to about 46 µM. A digest of the protocol:
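Fluorescence from CellTiter-Fluor, read 30 min after reagent addition at 37 C, measured viability of ERR cells exposed to compounds for 17.5 h. Cells had settled 6 h before dosing.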
On the technique in general: qHTS replaces the single test concentration by a dilution series.

Assay [2] can be described thus: qHTS assay to identify small molecule agonists of the estrogen related receptor (ERR) signaling pathway (AID 1224820). A digest of the protocol: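 An ERR cell line provided by NTP was seeded at 2,000 cells per well and allowed to settle for 6 h before compounds in DMSO were added. After 18 h at 37 C, luciferase activity was measured by One-Glo luminescence.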
Assay [3] relates to estrogen-related receptor alpha (ERRalpha) with PGC-1alpha coactivator, human. Description: qHTS assay to identify small molecule antagonists of the estrogen related receptor signaling pathway with the pleiotropic PPARgamma coactivator (PGC) (AID 1224821; calls by dose curve; also: nearly all actives have a fitted effect of over 50% in size; also: potency is read from the fitted curve at half-maximal effect). A digest of the protocol:
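A PGC/ERR cell line supplied by NTP is seeded, allowed 6 h at 37 C, and treated with test compounds in DMSO for 18 h. Signal is then measured as luciferase luminescence using One-Glo.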

The nature of assay [4]: qHTS assay to identify small molecule agonists of the estrogen related receptor signaling pathway with the pleiotropic PPARgamma coactivator (PGC) (AID 1224823). Also: potency is read from the fitted curve at half-maximal effect. A digest of the protocol: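 Compounds dissolved in DMSO are added by pin tool to PGC/ERR cells that have settled for 6 h, and incubation continues 18 h at 37 C. Reporter output is measured as One-Glo luminescence.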

The nature of assay [5]: qHTS assay to identify small molecule antagonists of the estrogen related receptor signaling pathway with the pleiotropic PPARgamma coactivator (PGC) cell viability counter screen (AID 1224822; also: series mostly up to about 46 µM). In outline:
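Fluorescence read-out of CellTiter-Fluor after 30 min at 37 C; PGC/ERR cells, 2,000 per well, had been exposed to DMSO-dissolved compounds for 17.5 h following a 6 h pre-incubation.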

As to `c1ccc(C(NCc2cccnc2)(c2ccccc2)c2ccccc2)cc1`, the Potency entry in assay [1], in assay [2] and in assay [4] was “inactive” throughout. In assay [3], the Potency was 24.6 µM (active).

Regarding `COc1ccccc1N1CCN(CCN2C(=O)CC3(CCCC3)CC2=O)CC1`, the Potency result in assay [1], in assay [2], in assay [3], in assay [5] and in assay [4] was “inactive” throughout.

Take `COc1ccc(NC(=O)c2ccc(-c3ccc(-c4noc(C)n4)cc3C)cc2)cc1N1CCN(C)CC1`: the Potency entry in assay [1], in assay [2], in assay [3], in assay [5] and in assay [4] was “inactive” throughout.

Take `COc1ccccc1N1CCN(CCN(C(=O)C2CCCCC2)c2ccccn2)CC1`: the Potency result in assay [1], in assay [2] and in assay [5] was “inactive” each time.

`Nc1nc(Cl)nc2c1ncn2[C@@H]1O[C@H](COP(=O)(O)OP(=O)(O)OP(=O)(O)O)C(O)[C@H]1O` (stereo partly specified): the Potency result in assay [1], in assay [2], in assay [3] and in assay [5] was “inactive” in each case. The Potency in assay [4] is 1.33 µM (active).

Regarding `c1ccc(C(NCCNC(c2ccccc2)c2ccccc2)c2ccccc2)cc1`, the Potency result in assay [1], in assay [2], in assay [5] and in assay [4] was “inactive” throughout.

As for `CN1CCC2(CCN3CCc4c(oc5ccccc45)C3C2)N(C)C1=O` (stereo unspecified), the Potency result in assay [1], in assay [2], in assay [3], in assay [5] and in assay [4] was “inactive” each time.

Take `C[C@@]1(C2CCCC2)Cc2cc(OCC(=O)O)c(Cl)c(Cl)c2C1=O`: the Potency result in assay [1], in assay [2], in assay [5] and in assay [4] was “inactive” throughout.

`NC(N)=NCc1cccc(I)c1`: the Potency entry in assay [1], in assay [2], in assay [5] and in assay [4] was “inactive” each time.

Turning to `O=C1C2C=CC=CC2=NC(=S)N1CCN1CCC(=C(c2ccc(F)cc2)c2ccc(F)cc2)CC1` (stereo unspecified), the Potency result in assay [1], in assay [2] and in assay [4] was “inactive” each time. Besides, the Potency in assay [3] was 25.6 µM (active).

In the case of `O=c1cc(N2CCOCC2)oc2c(-c3ccccc3)cccc12`, the Potency result in assay [1], in assay [2], in assay [5] and in assay [4] was “inactive” in each case.

In the case of `CCCc1c(-c2ccc(O)cc2)nn(-c2ccc(O)cc2)c1-c1ccc(O)cc1`, the Potency result in assay [1], in assay [2], in assay [5] and in assay [4] was “inactive” each time.

For `CCCCCCN(CCCCCC)C(=O)Cc1c(-c2ccc(F)cc2)[nH]c2ccccc12`, the Potency result in assay [1], in assay [2] and in assay [4] was “inactive” in each case.

On to `COc1cccc(OC)c1OCCNCC1CSc2ccccc2O1` (stereo unspecified), for which the Potency result in assay [1], in assay [2], in assay [3], in assay [5] and in assay [4] was “inactive” each time.

Regarding `CCCCCCCC/C=C\CCCCCCCC(=O)NCCc1ccc(O)c(O)c1`, the Potency result in assay [1], in assay [2] and in assay [4] was “inactive” in each case.

For `OC[C@H]1O[C@@H](n2cnc3cncnc32)[C@H](O)[C@@H]1O`, the Potency result in assay [1], in assay [2], in assay [5] and in assay [4] was “inactive” throughout.

`c1ccc(CN2CCC3(CCCc4ccccc43)CC2)cc1`: the Potency entry in assay [1], in assay [2], in assay [3], in assay [5] and in assay [4] was “inactive” in each case.

Regarding `Nc1nc(SCc2ccc([N+](=O)[O-])cc2)c2ncn([C@@H]3O[C@H](CO)C(O)[C@H]3O)c2n1` (stereo partly specified), the Potency result in assay [1], in assay [2], in assay [3], in assay [5] and in assay [4] was “inactive” throughout.

Turning to `COc1cc2c(cc1O)CC[C@@H]1[C@@H]2CC[C@]2(C)[C@@H](O)CC[C@@H]12`, the Potency entry in assay [1], in assay [2], in assay [3], in assay [5] and in assay [4] was “inactive” each time.

Consider `Nc1nc2ccc(Cl)cc2c2nc(-c3ccco3)nn12`, for which the Potency result in assay [1], in assay [2], in assay [5] and in assay [4] was “inactive” each time.

On to `CCC1(O)CC2CN(CCc3c([nH]c4ccccc34)[C@@](C(=O)OC)(c3cc4c(cc3OC)N(C)C3[C@]45CCN4CC=C[C@@](CC)([C@@H](OC(C)=O)[C@]3(O)C(=O)OC)[C@H]45)C2)C1` (stereo partly specified), for which the Potency result in assay [1], in assay [2], in assay [5] and in assay [4] was “inactive” each time.

Consider `CC(C)(C)c1ccc(/C=C/C(=O)Nc2ccc3c(c2)OCCO3)cc1`, for which the Potency result in assay [1], in assay [2], in assay [3], in assay [5] and in assay [4] was “inactive” each time.

Regarding `CC#CCOC(=O)c1c(C)nc2sc3c(c2c1N)CCC(O)C3` (stereo unspecified), the Potency entry in assay [1], in assay [2], in assay [3], in assay [5] and in assay [4] was “inactive” in each case.

Consider `CN1CCc2cccc3c2C1Cc1ccc(O)c(O)c1-3` (stereo unspecified), for which the Potency entry in assay [1], in assay [2] and in assay [4] was “inactive” throughout. Also, the Potency in assay [3] is 26.6 µM (active).

As for `Cc1nn(-c2ccccc2)c(C)c1/C=N/N1CCN(Cc2ccccc2)CC1`, the Potency entry in assay [1], in assay [2], in assay [3], in assay [5] and in assay [4] was “inactive” throughout.

Turning to `C[C@@H](CN1CCC(Cc2ccccc2)CC1)[C@@H](O)c1ccc(O)cc1`, the Potency result in assay [1], in assay [2], in assay [5] and in assay [4] was “inactive” each time.

For `COCCOc1cc2ncnc(Cl)c2cc1OCCOC`, the Potency entry in assay [1], in assay [2], in assay [5] and in assay [4] was “inactive” each time.

Turning to `O=c1ccc2ccc(O)c(O)c2o1`, the Potency entry in assay [1], in assay [2], in assay [3], in assay [5] and in assay [4] was “inactive” each time.

On to `CN(C)C(=O)[C@H](O)[C@H](Cc1ccccc1)NC(=O)c1cc2cc(Cl)ccc2[nH]1`, for which the Potency entry in assay [1], in assay [2], in assay [3], in assay [5] and in assay [4] was “inactive” each time.

On to `CCc1ccc2c(-c3cccc(Cl)c3)nc(=O)n(CC)c2n1`, for which the Potency entry in assay [1], in assay [2], in assay [3], in assay [5] and in assay [4] was “inactive” throughout.

Regarding `Cn1c(=O)c2[nH]c(C3CCCC3)nc2n(C)c1=O`, the Potency entry in assay [1], in assay [2], in assay [3], in assay [5] and in assay [4] was “inactive” in each case.

For `COC(=O)c1c(C)[nH]c(C)c1C(=O)c1ccccc1Cc1ccccc1`, the Potency result in assay [1], in assay [2], in assay [3], in assay [5] and in assay [4] was “inactive” in each case.

On to `O=C(Nc1nc2ccccc2n1CCN1CCOCC1)c1cccc([N+](=O)[O-])c1`, for which the Potency entry in assay [1], in assay [2], in assay [3], in assay [5] and in assay [4] was “inactive” each time.

For the molecule `O=C1NC(c2cccc([N+](=O)[O-])c2)=CCN1c1ccccc1O`, the Potency entry in assay [1], in assay [2], in assay [5] and in assay [4] was “inactive” each time.

For `COc1cccc(OC)c1OCCNCC1COc2ccccc2O1` (stereo unspecified), the Potency result in assay [1], in assay [2], in assay [5] and in assay [4] was “inactive” throughout.

Take `Cn1cc(C(F)(F)F)nc1-c1ccc(OCC(O)CNCCOc2ccc(O)c(C(N)=O)c2)cc1` (stereo unspecified): the Potency entry in assay [1], in assay [2] and in assay [5] was “inactive” in each case.

For `O=C(Nc1ccc2c(c1)CCN(Cc1ncn[nH]1)C2)c1ccccc1-c1ccc(C(F)(F)F)cc1`, the Potency result in assay [1], in assay [2], in assay [5] and in assay [4] was “inactive” throughout.
